PubChem BioAssay
The source made the active and inactive calls.

Assays:
[1] = system: Plasmodium falciparum Sir2 (PF13_0152, Sir2A); assay: Plasmodium falciparum Sir2A binding compounds – biochemical, small-molecule microarray, 635 nm fluorescence, primary screen (AID 1098); details: fluorescence 635 nm, higher = more signal;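 note: score merges spot fluorescence intensity with its signal-to-noise ratio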
[2] = probe aDKK1 binding to arrayed compounds – biochemical, biotinylated probe, 635/667 nm fluorescence, primary screen (AID 1099); details: small-molecule microarray, higher = more signal;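 note: score merges 667nm spot fluorescence with signal to noise across triplicate slides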
[3] = probe aCHRDL2 binding to arrayed compounds – biochemical, biotinylated probe, 635/667 nm fluorescence, primary screen (AID 1100); details: small-molecule microarray, higher = more signal
[4] = change in splice reporter luminescence, either direction, cell-based, HEK293, spliceosome inhibition project, primary screen (AID 1101); details: HEK293 splicing luciferase reporter, 24 h, higher = more signal, called active from +8 up or from −8 down;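 note: HEK293 cells carrying a splicing-competent luciferase reporter gene; test concentration not given here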
[5] = biological target: Fibroblast growth factor 10 (Homo sapiens) (UniProt O15520); assay: compounds binding fibroblast growth factor 10 – biochemical, small-molecule microarray, 635 nm fluorescence, primary screen (AID 1102); details: FGF10 binding, fluorescence 635 nm, higher = more signal
Fibroblast growth factor 10 (Homo sapiens), sequence (O15520 whole entry, looked up): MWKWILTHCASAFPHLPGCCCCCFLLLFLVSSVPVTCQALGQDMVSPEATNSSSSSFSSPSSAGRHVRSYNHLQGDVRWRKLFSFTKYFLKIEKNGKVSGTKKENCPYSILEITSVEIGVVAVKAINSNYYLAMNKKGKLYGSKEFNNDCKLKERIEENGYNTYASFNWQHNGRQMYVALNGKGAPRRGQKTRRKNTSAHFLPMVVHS

[6] = system: glycogen synthase kinase-3 (GSK3A per assay name; protocol says GSK3B); assay: compounds binding glycogen synthase kinase-3 – biochemical, small-molecule microarray, 635 nm fluorescence, GSK3A, primary screen (AID 1103); details: fluorescence 635 nm, higher = more signal; note: the record names both GSK3A and GSK3B
[7] = biological target: Epidermal growth factor receptor (Homo sapiens) (UniProt P00533); assay: compounds binding epidermal growth factor receptor – biochemical, small-molecule microarray, 635 nm fluorescence, primary screen (AID 1104); details: EGFR binding, higher = more signal;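 note: score merges 667 nm emission intensity with spot signal to noise over triplicate slides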
Epidermal growth factor receptor (Homo sapiens), sequence (P00533 whole entry, looked up): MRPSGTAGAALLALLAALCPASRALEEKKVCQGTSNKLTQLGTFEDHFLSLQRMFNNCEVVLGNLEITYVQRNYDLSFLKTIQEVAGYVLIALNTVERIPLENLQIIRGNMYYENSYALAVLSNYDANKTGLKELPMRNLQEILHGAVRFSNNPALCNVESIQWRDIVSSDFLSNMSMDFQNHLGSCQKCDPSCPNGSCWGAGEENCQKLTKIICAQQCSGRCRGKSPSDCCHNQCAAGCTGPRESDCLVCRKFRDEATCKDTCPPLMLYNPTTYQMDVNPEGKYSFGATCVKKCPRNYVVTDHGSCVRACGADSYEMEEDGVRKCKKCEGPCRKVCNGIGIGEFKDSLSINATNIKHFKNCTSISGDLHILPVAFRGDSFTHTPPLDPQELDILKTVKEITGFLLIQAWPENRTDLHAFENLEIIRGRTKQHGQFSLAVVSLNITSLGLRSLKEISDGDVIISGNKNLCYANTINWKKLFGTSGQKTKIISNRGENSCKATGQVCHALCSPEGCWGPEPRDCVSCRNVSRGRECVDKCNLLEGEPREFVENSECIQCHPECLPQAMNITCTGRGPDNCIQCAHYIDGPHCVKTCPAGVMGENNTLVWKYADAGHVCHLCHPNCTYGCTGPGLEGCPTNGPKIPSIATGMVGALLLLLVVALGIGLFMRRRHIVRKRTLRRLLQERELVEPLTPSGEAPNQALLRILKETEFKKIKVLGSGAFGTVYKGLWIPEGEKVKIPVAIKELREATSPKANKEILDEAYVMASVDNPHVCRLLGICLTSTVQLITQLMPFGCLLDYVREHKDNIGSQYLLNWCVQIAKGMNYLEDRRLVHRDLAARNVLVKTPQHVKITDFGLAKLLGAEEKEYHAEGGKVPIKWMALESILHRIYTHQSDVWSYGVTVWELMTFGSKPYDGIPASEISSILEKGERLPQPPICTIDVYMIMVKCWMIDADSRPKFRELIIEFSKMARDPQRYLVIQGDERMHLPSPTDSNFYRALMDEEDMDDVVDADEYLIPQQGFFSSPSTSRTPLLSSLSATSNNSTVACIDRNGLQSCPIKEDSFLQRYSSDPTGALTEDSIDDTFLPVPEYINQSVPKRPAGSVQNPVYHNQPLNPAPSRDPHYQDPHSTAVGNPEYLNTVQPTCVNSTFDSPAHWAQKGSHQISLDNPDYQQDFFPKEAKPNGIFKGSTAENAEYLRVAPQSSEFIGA

[8] = biological target: Follistatin-related protein 3 (Homo sapiens) (UniProt O95633); assay: compounds binding follistatin-related protein 3 – biochemical, small-molecule microarray, 635 nm fluorescence, primary screen (AID 1105); details: FSTL3 binding, higher = more signal;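 note: score merges emission near 667 nm and signal to noise per printed spot across three slides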
Follistatin-related protein 3 (Homo sapiens), sequence (O95633 whole entry, looked up): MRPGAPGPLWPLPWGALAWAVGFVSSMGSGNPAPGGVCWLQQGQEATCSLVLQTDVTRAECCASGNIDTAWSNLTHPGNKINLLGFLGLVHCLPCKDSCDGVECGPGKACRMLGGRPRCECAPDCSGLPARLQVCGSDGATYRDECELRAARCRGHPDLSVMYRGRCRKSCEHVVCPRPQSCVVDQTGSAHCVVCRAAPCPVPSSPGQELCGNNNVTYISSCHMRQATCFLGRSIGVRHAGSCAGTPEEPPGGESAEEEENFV

[9] = biological target: Dickkopf-related protein 1 (Homo sapiens) (UniProt O94907); assay: small molecules binding DKK1 protein – biochemical, small-molecule microarray, 635 nm fluorescence scan, primary screen (AID 1106); details: higher = more signal;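 note: score merges emission near 667 nm with signal to noise over three replicate slides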
Dickkopf-related protein 1 (Homo sapiens), sequence (O94907 whole entry, looked up): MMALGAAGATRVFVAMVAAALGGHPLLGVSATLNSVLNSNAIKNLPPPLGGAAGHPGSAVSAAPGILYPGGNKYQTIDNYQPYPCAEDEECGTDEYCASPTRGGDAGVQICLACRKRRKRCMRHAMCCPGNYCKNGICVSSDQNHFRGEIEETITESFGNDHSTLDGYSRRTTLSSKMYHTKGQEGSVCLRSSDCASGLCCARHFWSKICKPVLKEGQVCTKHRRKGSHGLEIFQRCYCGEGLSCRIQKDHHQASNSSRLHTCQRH

[10] = system: Inhibin beta A chain (activin A); assay: small molecules binding activin A – biochemical, small-molecule microarray, 635 nm fluorescence scan, primary screen (AID 1107); details: INHBA, higher = more signal;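 note: mouse activin A protein probed at 4.33 µg/mL on printed slides; score merges bound-protein fluorescence near 667 nm with spot signal-to-noise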
[11] = system: Human papillomavirus type 1a protein E7 (residues 44-93); assay: small molecules binding HPV E7 44-93 – biochemical, small-molecule microarray, residues 44-93, 635 nm fluorescence, primary screen (AID 1108); details: fluorescence 635 nm, higher = more signal;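 note: E7 fragment applied at 1 µg/mL in TBST for 1 h at 4 C; score combines spot fluorescence with its signal to noise ratio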
[12] = hepatitis C replication reporter changes, two-sided – Huh7 cells, luciferase reporter, HCV replication inhibitor project, primary screen (AID 1109); details: Huh7 HCV replicon luciferase reporter, 48 h; higher = more signal;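 note: huh7 hepatoma cells harbouring a luciferase neomycin HCV replicon reporter; luciferase luminescence as measure of HCV replicon replication; test concentration not given here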
[13] = biological target: Left-right determination factor 2 (Homo sapiens) (UniProt O00292); assay: small molecules binding LEFTY2 protein – biochemical, small-molecule microarray, 635 nm fluorescence scan, primary screen (AID 1110); details: higher = more signal
Left-right determination factor 2 (Homo sapiens), sequence (O00292 whole entry, looked up): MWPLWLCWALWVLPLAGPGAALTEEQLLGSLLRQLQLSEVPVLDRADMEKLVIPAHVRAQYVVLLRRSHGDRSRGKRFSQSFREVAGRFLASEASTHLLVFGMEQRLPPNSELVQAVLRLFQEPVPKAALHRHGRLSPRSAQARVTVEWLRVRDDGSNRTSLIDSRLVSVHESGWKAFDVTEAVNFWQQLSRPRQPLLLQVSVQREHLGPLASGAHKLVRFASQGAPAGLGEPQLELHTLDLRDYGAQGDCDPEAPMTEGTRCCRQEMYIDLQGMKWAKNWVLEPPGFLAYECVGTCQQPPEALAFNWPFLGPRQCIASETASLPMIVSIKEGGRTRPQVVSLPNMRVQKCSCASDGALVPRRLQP

[14] = biological target: Calmodulin-1 (Homo sapiens) (UniProt P0DP23); assay: small molecules binding calmodulin-1 with EGTA – biochemical, small-molecule microarray, Cy5-labelled CALM1, profiling panel (AID 1111); details: Cy5-CALM1 binding fluorescence, higher = more signal;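 note: labelled calmodulin applied in Tris saline Tween buffer holding calcium plus EGTA and DTT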
[15] = biological target: Calmodulin-1 (Homo sapiens) (UniProt P0DP23); assay: small molecules binding Ca-loaded calmodulin-1 – biochemical, small-molecule microarray, Cy5-labelled CALM1, plus calcium, artefact control for SMM control-protein annotation, profiling panel (AID 1112); details: Cy5-CALM1 binding fluorescence, higher = more signal;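 note: score merges spot fluorescence with signal to noise from triplicate slides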
[16] = probe aWnt5a binding to arrayed compounds – biochemical, biotinylated probe, 635/667 nm fluorescence, primary screen (AID 1113); details: small-molecule microarray, higher = more signal;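 note: score merges 667 nm fluorescence intensity with signal-to-noise per printed feature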
[17] = probe aShh binding to arrayed compounds – biochemical, biotinylated probe, 635/667 nm fluorescence, primary screen (AID 1114); details: small-molecule microarray, higher = more signal;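 note: probe is biotin-labelled aShh protein from a stem cell growth factor screen; measures binding of labelled protein to compounds printed on the slide; score merges feature fluorescence at 667 nm with signal-to-noise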
[18] = probe aNog binding to arrayed compounds – biochemical, biotinylated probe, 635/667 nm fluorescence, primary screen (AID 1115); details: small-molecule microarray, higher = more signal;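 note: probe is biotinylated aNog protein used at 0.15 µg/mL for 1 h at 4 C; z-score combines 667 nm fluorescence of each spot with its signal to noise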
[19] = biological target: Torsin-1A-interacting protein 1 (Homo sapiens) (UniProt Q5JTV8); assay: compound microarray binding of lysate hLAP1 – cell lysate, small-molecule microarray, COS7 lysate, 635/667 nm fluorescence, primary screen (AID 1116); details: 635 nm fluorescence, higher = more signal
Torsin-1A-interacting protein 1 (Homo sapiens), sequence (Q5JTV8 whole entry, looked up): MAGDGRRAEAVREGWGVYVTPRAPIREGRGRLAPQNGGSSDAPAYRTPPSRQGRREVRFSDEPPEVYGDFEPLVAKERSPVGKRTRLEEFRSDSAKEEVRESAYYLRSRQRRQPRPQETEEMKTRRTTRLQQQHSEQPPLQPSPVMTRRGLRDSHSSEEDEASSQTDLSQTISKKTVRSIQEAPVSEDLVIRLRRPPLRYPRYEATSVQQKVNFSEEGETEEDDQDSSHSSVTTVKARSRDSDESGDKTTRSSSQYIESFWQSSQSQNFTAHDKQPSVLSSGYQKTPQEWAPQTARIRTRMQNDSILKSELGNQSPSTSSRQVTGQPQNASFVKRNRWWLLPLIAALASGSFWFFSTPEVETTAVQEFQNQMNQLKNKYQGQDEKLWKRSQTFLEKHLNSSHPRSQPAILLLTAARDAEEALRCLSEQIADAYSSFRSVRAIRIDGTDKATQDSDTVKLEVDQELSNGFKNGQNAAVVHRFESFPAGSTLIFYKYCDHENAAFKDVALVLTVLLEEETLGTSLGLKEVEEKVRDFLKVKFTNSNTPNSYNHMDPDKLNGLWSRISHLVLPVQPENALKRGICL

[20] = biological target: Alpha-bungarotoxin (Bungarus multicinctus) (UniProt P60615); assay: compounds binding labelled alpha-BTX control protein – biochemical, small-molecule microarray, Alexa647 label, 635/667 nm fluorescence, artefact control for SMM control protein annotation, profiling panel (AID 1117); details: alpha-BTX-A647 binding fluorescence, higher = more signal
Alpha-bungarotoxin (Bungarus multicinctus), sequence (P60615 whole entry, looked up): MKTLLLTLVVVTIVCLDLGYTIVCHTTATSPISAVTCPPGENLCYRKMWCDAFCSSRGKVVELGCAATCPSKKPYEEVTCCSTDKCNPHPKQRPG

Row | Compound | composite z-score [1] | composite z-score [2] | composite z-score [3] | z-score [4] | composite z-score [5] | composite z-score [6] | composite z-score [7] | composite z-score [8] | composite z-score [9] | composite z-score [10] | composite z-score [11] | z-score [12] | composite z-score [13] | composite z-score [14] | composite z-score [15] | composite z-score [16] | composite z-score [17] | composite z-score [18] | composite z-score [19] | composite z-score [20]
1 | CCCC[C@@H]1C[C@H]1[C@@H](NC(=O)c1cccs1)c1ccc(-c2ccccc2)cc1 | -0.0357 | -0.0102 | 0.69 | -1.23 (inactive) | 0.655 | -0.595 | -0.0136 | 0.369 | -0.116 | 1.3 | 0.495 | -2.05 | -0.0554 | 0.362 | 0.295 | -0.0704 | -0.138 | 0.103 | 0.254 | -0.474
2 | C=C(C(=O)CC[C@@H](OC(=O)c1cccnc1)c1ccccc1OCCO)C(C)C | 0.0757 | -0.181 | 0.0623 | 1.34 (inactive) | 0.969 | 0.342 | 0.029 | 0.401 | 0.063 | 1.34 | -0.139 | -2.35 | 0.373 | -0.948 | -0.895 | -0.0643 | -0.0977 | -0.247 | 1.85 | 0.593
3 | CCOC(=O)C[C@H]1[C@H](OC(=O)c2ccc(C(=O)c3ccccc3)cc2)[C@@H](NC(=O)c2ccccc2)c2cc(OCCCO)ccc2N1C(=O)c1ccc2ccccc2n1 | 0.295 | -0.349 | -0.267 | 0.487 (inactive) | -0.286 | 1.05 | 0.267 | 0.399 | -0.186 | -0.136 | 1.31 | -1.16 | 0.495 | 1.61 | 0.506 | -0.0614 | -0.138 | -0.308 | 0.239 | 0.635
4 | C=CCC(OC(C)=O)[C@@H]1[C@@H](N(Cc2ccc(-c3cccc(C(F)(F)F)c3)o2)C(=O)c2ccc(C)cc2)c2cc(OCCCO)ccc2N1C(=O)Cc1ccc2ccccc2c1 (stereo not given in full) | -0.291 | -0.183 | 0.314 | -0.337 (inactive) | -0.0662 | -1.46 | -0.206 | -0.458 | -0.214 | 1.14 | -0.312 | 0.237 | -0.628 | -0.424 | -0.352 | -0.0704 | -0.237 | -0.122 | -0.127 | 0.236
5 | C=C(COC)/C(=C/C[C@H](OC(C)=O)c1ccc(CO)o1)c1cc(C(=O)OC)ccc1OC | 1.12 | 0.667 | -0.201 | -0.0994 (inactive) | 0.483 | -0.0434 | -0.173 | -0.0145 | -0.164 | 1.32 | 0.487 | -0.246 | -0.151 | -0.0624 | 0.204 | -0.0107 | -0.105 | -0.0489 | 0.0742 | -0.136
6 | C=C[C@H](CO[Si](CC)(CC)CC)N(Cc1ccc(OC(C)=O)c(OC)c1)S(=O)(=O)c1ccc(Br)cc1 | 0.609 | 0.964 | 0.471 | -0.0534 (inactive) | 0.365 | 0.443 | 0.275 | 0.465 | 0.0558 | 1.1 | 1.15 | -3.27 | 0.537 | 1.41 | 0.67 | 0.101 | -0.057 | 0.0481 | 1.12 | 1.23
7 | COC(=O)[C@@]1(Cc2ccc(F)cc2)[C@H]2c3cc(C(=O)N4CCCC4)n(Cc4ccc(S(C)(=O)=O)cc4)c3C[C@H]2CN1C(=O)c1ccccc1 | 1.2 | 1.14 | 0.949 | -0.501 (inactive) | 0.598 | 0.108 | 0.771 | 0.473 | 0.328 | 1.38 | 1.38 | -1.88 | 0.533 | 1.36 | 1.05 | 0.25 | 0.232 | 1.89 | 0.186 | 0.453
8 | COc1cc2c(cc1OC)CN(C(=O)[C@@H]1[C@H]3C(=O)O[C@H](c4ccccc4)[C@H](c4ccccc4)N3[C@H](c3ccc(O)cc3)[C@@]13C(=O)Nc1ccccc13)CC2 | 1.66 | -0.22 | 0.104 | -0.764 (inactive) | 0.397 | 1 | -0.0444 | 0.346 | 0.27 | -0.131 | 1.39 | -1.74 | 0.0147 | 0.457 | 0.603 | -0.154 | -0.167 | -0.321 | 0.688 | 1.74
9 | NC(=O)NCC#Cc1ccc2c(c1)[C@]1(C(=O)N2)[C@H](C(N)=O)[C@H]2C(=O)O[C@H](c3ccccc3)[C@H](c3ccccc3)N2[C@@H]1c1ccc(O)cc1 | 1.51 | -0.912 | -0.142 | -0.712 (inactive) | 0.353 | -0.348 | -0.858 | -0.0676 | -1.27 | 0.778 | 0.502 | 0.408 | -1.13 | 0.721 | 0.562 | 0.726 | 0.42 | 2.39 | 3.44 | 2.12
10 | C#C[C@H](O[Si](C#Cc1ccc(Oc2ccccc2)cc1)(C(C)C)C(C)C)c1ccccc1 | 1.39 | 0.629 | 0.0024 | -0.855 (inactive) | 0.406 | 0.639 | 0.144 | 0.563 | -0.0522 | -0.0811 | 0.922 | -1.73 | 0.764 | -0.355 | -0.571 | -0.0519 | -0.248 | -0.244 | 0.692 | 0.495
